# Assay results reported in paper PMC7862700, “An all-to-all approach to the identification of sequence-specific readers for epigenetic DNA modifications on cytosine”.
# Assays:
# Assay in all cases: DAPPL (digital affinity profiling via proximity ligation, sequencing); 10 mM Tris-HCl pH 7.5, 50 mM NaCl, 1 mM DTT, 4% glycerol, room temperature, 30 min; GST-TFs on glutathione beads, 16-mer random dsDNA library, 0.1% formaldehyde crosslink after washing; high values mean tight binding
# Settings in all cases: protein: recombinant; tags: N-terminal GST; dsDNA, one strand shown
# FLI1 = target: T1, FLI1 (Homo sapiens, UniProt Q01543 1-452)
# T1 sequence: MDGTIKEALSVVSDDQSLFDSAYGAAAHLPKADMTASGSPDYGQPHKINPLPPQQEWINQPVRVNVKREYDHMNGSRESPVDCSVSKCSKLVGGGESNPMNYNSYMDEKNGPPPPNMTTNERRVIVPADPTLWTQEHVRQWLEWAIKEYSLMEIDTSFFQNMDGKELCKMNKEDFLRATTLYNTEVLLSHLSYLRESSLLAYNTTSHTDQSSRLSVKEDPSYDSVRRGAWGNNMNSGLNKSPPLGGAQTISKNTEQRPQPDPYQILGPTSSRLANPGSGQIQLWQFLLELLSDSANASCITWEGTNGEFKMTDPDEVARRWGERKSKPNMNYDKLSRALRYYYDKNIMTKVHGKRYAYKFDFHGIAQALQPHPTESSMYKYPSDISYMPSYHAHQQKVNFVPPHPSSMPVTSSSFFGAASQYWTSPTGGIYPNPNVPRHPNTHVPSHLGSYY
# Outline: (§1)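 The binding signal reported is, for every hexamer, its read frequency for a factor over its read frequency for the tag-only sample. Reads came from pools of yeast-expressed, GST-fused human transcription factors on glutathione beads, barcoded with DNA and mixed with that sample, which were incubated with 200 nmole of a random double-stranded 16-mer DNA library in Tris/NaCl/DTT/glycerol buffer at room temperature for 30 min. After washing, the pools were crosslinked with 0.1% formaldehyde, proximity-ligated with BsaI/T4 ligase for 1 h at 37 °C, PCR-amplified and sequenced on an Illumina NextSeq500.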
# ELK1 = target: T2, ELK1 (Homo sapiens, UniProt P19419 1-428)
# T2 sequence: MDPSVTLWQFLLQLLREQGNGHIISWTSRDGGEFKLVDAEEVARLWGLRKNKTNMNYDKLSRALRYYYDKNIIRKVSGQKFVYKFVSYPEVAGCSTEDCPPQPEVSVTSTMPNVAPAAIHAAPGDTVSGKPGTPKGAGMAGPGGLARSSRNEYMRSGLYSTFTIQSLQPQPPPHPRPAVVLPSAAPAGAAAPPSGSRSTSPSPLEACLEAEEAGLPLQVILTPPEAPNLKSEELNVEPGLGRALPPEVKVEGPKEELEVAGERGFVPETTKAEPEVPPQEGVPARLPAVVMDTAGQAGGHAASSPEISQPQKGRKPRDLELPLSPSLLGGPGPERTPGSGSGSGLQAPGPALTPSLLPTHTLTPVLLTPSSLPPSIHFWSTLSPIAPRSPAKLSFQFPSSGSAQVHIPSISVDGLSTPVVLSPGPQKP
# Outline: as §1
# GABPA = target: T3, GABPA (Homo sapiens, UniProt Q06546 1-454)
# T3 sequence: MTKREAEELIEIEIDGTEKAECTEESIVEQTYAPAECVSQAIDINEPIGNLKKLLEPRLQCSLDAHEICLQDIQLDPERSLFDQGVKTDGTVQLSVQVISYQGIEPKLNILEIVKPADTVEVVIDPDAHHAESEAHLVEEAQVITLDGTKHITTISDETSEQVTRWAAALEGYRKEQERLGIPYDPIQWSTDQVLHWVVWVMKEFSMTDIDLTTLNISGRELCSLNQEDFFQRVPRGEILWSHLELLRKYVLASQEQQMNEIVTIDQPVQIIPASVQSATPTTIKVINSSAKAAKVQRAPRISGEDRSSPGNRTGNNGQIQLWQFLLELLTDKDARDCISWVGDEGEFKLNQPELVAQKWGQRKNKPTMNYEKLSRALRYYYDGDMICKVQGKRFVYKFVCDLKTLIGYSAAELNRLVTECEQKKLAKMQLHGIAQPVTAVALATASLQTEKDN
# Outline: as §1
# ERG = target: T4, ERG (Homo sapiens, UniProt P11308 1-479)
# T4 sequence: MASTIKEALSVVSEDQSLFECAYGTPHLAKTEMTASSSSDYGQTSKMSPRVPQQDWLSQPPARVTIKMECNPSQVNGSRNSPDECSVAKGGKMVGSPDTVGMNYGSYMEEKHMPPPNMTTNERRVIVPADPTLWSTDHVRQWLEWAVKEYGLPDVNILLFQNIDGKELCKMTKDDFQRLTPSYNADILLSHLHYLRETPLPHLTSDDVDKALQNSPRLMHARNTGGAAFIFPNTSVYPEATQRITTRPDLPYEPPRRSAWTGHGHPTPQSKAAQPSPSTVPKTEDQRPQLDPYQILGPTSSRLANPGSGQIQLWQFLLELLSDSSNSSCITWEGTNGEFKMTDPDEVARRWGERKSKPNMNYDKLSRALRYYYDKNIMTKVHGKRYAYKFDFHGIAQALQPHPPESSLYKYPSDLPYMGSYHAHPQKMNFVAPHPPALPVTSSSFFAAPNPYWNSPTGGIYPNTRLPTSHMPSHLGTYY
# Outline: as §1
# ELF1 = ELF1 (Homo sapiens, UniProt P32519 1-619)
# ELF1, sequence (P32519 whole entry): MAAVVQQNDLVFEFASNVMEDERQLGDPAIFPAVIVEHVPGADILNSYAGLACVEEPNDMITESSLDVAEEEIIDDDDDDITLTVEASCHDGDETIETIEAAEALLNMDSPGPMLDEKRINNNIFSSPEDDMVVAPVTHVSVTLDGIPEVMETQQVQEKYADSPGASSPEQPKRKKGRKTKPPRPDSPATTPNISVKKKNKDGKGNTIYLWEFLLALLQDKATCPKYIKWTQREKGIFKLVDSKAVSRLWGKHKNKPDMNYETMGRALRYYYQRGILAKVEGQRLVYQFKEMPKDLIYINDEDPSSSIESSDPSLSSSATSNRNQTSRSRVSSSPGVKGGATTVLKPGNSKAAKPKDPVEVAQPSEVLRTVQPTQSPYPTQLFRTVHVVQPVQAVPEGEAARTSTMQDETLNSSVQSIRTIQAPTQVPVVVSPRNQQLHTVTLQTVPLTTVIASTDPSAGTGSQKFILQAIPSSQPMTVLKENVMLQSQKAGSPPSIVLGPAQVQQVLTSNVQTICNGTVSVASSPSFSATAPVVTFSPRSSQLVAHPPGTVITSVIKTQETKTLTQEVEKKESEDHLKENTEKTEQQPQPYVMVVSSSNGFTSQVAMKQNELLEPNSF
# Outline: as §1
# EHF = target: T5, EHF (Homo sapiens, UniProt Q9NZC4 1-300)
# T5 sequence: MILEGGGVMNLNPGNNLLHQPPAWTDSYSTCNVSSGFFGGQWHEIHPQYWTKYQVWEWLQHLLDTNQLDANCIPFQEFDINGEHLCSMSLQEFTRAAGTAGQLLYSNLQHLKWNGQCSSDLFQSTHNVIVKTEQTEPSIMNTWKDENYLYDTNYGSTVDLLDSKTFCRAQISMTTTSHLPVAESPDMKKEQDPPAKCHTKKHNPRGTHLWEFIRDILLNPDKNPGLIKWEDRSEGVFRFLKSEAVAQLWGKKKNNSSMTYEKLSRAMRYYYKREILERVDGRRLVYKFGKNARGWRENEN
# Outline: as §1
# SPIB = SPIB (Homo sapiens, UniProt Q01892 1-262)
# SPIB, sequence (Q01892 whole entry): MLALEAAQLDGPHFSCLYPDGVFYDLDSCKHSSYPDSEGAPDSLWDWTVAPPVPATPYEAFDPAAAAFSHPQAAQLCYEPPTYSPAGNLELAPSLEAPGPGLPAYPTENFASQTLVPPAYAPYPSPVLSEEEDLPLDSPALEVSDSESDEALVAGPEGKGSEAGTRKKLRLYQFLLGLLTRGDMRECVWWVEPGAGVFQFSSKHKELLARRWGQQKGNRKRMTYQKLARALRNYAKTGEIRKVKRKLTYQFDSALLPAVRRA
# Outline: as §1
# ELK3 = target: T6, ELK3 (Homo sapiens, UniProt P41970 1-407)
# T6 sequence: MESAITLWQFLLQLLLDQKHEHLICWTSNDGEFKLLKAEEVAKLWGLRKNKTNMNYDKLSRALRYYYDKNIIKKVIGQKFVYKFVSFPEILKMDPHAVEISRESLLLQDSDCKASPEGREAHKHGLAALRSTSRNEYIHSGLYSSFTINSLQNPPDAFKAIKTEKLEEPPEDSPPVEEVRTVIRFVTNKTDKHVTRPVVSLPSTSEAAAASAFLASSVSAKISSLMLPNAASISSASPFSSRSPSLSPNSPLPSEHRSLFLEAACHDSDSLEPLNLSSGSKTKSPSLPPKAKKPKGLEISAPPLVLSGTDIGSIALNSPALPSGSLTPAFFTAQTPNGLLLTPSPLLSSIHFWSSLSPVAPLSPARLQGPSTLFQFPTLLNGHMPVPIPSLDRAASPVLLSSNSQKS
# Outline: as §1
# SPI1 = SPI1 (Homo sapiens, UniProt P17947 1-270)
# Outline: as §1
Sequence,binding signal (FLI1),binding signal (ELK1),binding signal (GABPA),binding signal (ERG),binding signal (ELF1),binding signal (EHF),binding signal (SPIB),binding signal (ELK3),binding signal (SPI1)
TGCTTA,"1.04 fold enrichment (6-mer frequency, TF over GST control)","1.06 fold enrichment (6-mer frequency, TF over GST control)","1.21 fold enrichment (6-mer frequency, TF over GST control)","1.15 fold enrichment (6-mer frequency, TF over GST control)","1.13 fold enrichment (6-mer frequency, TF over GST control)","1.08 fold enrichment (6-mer frequency, TF over GST control)","1.06 fold enrichment (6-mer frequency, TF over GST control)","1 fold enrichment (6-mer frequency, TF over GST control)",
CGAGCA,"1.17 fold enrichment (6-mer frequency, TF over GST control)","1.18 fold enrichment (6-mer frequency, TF over GST control)","1.18 fold enrichment (6-mer frequency, TF over GST control)","1.13 fold enrichment (6-mer frequency, TF over GST control)","1.14 fold enrichment (6-mer frequency, TF over GST control)","1.05 fold enrichment (6-mer frequency, TF over GST control)","1.16 fold enrichment (6-mer frequency, TF over GST control)","1.14 fold enrichment (6-mer frequency, TF over GST control)",
TGACTG,"1.13 fold enrichment (6-mer frequency, TF over GST control)","1.09 fold enrichment (6-mer frequency, TF over GST control)","1.16 fold enrichment (6-mer frequency, TF over GST control)","1.01 fold enrichment (6-mer frequency, TF over GST control)","1.05 fold enrichment (6-mer frequency, TF over GST control)",,"1.11 fold enrichment (6-mer frequency, TF over GST control)",,"1.1 fold enrichment (6-mer frequency, TF over GST control)"
ATCGCA,"1.07 fold enrichment (6-mer frequency, TF over GST control)","1.07 fold enrichment (6-mer frequency, TF over GST control)","1.1 fold enrichment (6-mer frequency, TF over GST control)","1.03 fold enrichment (6-mer frequency, TF over GST control)","1.08 fold enrichment (6-mer frequency, TF over GST control)","1.02 fold enrichment (6-mer frequency, TF over GST control)",,"1.06 fold enrichment (6-mer frequency, TF over GST control)",
AGCATC,"1.03 fold enrichment (6-mer frequency, TF over GST control)","1.12 fold enrichment (6-mer frequency, TF over GST control)","1.03 fold enrichment (6-mer frequency, TF over GST control)","1.04 fold enrichment (6-mer frequency, TF over GST control)","1.02 fold enrichment (6-mer frequency, TF over GST control)","1.02 fold enrichment (6-mer frequency, TF over GST control)","1.02 fold enrichment (6-mer frequency, TF over GST control)","1.1 fold enrichment (6-mer frequency, TF over GST control)",
ATTAGC,"1.17 fold enrichment (6-mer frequency, TF over GST control)","1.08 fold enrichment (6-mer frequency, TF over GST control)","1.08 fold enrichment (6-mer frequency, TF over GST control)","1.15 fold enrichment (6-mer frequency, TF over GST control)","1.11 fold enrichment (6-mer frequency, TF over GST control)","1.07 fold enrichment (6-mer frequency, TF over GST control)","1.03 fold enrichment (6-mer frequency, TF over GST control)","1.09 fold enrichment (6-mer frequency, TF over GST control)",
TCGCGC,"1.08 fold enrichment (6-mer frequency, TF over GST control)","1.04 fold enrichment (6-mer frequency, TF over GST control)","1.18 fold enrichment (6-mer frequency, TF over GST control)","1.08 fold enrichment (6-mer frequency, TF over GST control)","1.07 fold enrichment (6-mer frequency, TF over GST control)","1.13 fold enrichment (6-mer frequency, TF over GST control)","1.08 fold enrichment (6-mer frequency, TF over GST control)","1.03 fold enrichment (6-mer frequency, TF over GST control)",
GCACGA,"1.14 fold enrichment (6-mer frequency, TF over GST control)","1.02 fold enrichment (6-mer frequency, TF over GST control)","1.23 fold enrichment (6-mer frequency, TF over GST control)","1.02 fold enrichment (6-mer frequency, TF over GST control)","1.05 fold enrichment (6-mer frequency, TF over GST control)","1.09 fold enrichment (6-mer frequency, TF over GST control)","1.08 fold enrichment (6-mer frequency, TF over GST control)","1 fold enrichment (6-mer frequency, TF over GST control)",
